aSyn rescue – rescues yeast growth from alpha-synuclein toxicity. 370,000 compounds, 0.14% hits. Potency, µM (highest dose often 46.1 µM), usual class: activators. Yeast expressing alpha-synuclein, growth rescue, BacTiter-Glo, 24 h; note: nearly all actives have a fitted effect of over 65% in size
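Screening used galactose-induced yeast with toxic alpha-synuclein levels, exposed to compound for 24 hr at 30 deg C. Cell growth, read with BacTiter-Glo luminescence, gave the measured signal.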
Abeta rescue – compounds reversing amyloid beta toxicity in yeast. yeast expressing A-beta42, growth rescue, OD600, 48 h; response scale: 0% DMSO, 100% iron-clioquinol control. 410,000 compounds, 0.063% hits. Potency, µM (highest dose often 46.1 µM), most hits filed as activators. AID 1347071; note: nearly all actives have a fitted effect of over 55% in size
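Yeast A-beta toxicity model in growth medium with pinned compounds, 48 h at 30 C; growth read as absorbance at 600 nm. Normalized to FeCl3/clioquinol equimolar mix (positive) and DMSO (negative).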
FUS yeast rescue – rescues growth of FUS-expressing yeast; S. cerevisiae FUS-expressing, growth rescue, OD600, 24 h; Potency, µM (top dose mostly 76.6 µM), actives largely listed as activators; 390,000 compounds, 0.24% hits; AID 1347120; note: nearly all actives have a fitted effect of over 55% in size
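Yeast expressing FUS under galactose induction, OD 0.005 in 2% galactose medium; compounds in a dilution series, 24 h at 30C. Growth rescue by absorbance at 600 nm; CP55940 positive control, DMSO negative.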
TDP43 rescue – TDP-43 toxicity inhibition in yeast; TDP-43 expressing yeast growth rescue, BacTiter-Glo, 24 h; Potency, µM (top dose mostly 46.1 µM), usual class: activators; 410,000 compounds, 1.8% hits; AID 652104; note: nearly all actives have a fitted effect of over 50% in size
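Yeast expressing TDP-43 (pregrown in raffinose, seeded at OD600=0.02 in galactose medium) exposed to compounds 24 hr at 30 deg C. Growth read by BacTiter-Glo luminescence; rescue of toxicity appears as increased signal.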
Of the large screens only hits and unclear results are named; the others gave an inactive call. A selection: hits, their analogues and other compounds. The true share with any hit is near 2.1%. Calls come from the whole dose curve; as a rule, active = well fitted curve in the direction sought with a large enough effect; inconclusive = small, poorly fitted or top-dose-only effect, or another doubt; inactive = no such curve, though single readings can be large; an effect the other way counts as inactive or inconclusive.

O=C(O)Cc1ccc(C(=O)c2cccs2)s1	none
O=C(Nc1nc(-c2ccccc2)cs1)c1cccs1	TDP43 rescue 13µM
C=CCN(c1ccc(C(=O)Nc2cccc([N+](=O)[O-])c2)cc1)S(C)(=O)=O	none
CC1(Cc2cccc(C(N)=O)c2)C(=O)Nc2c(Cl)cccc21 (stereo unspecified)	none
CCOC(=O)C1=CCN(S(=O)(=O)c2ccccc2)C1c1ccccc1 (stereo unspecified)	TDP43 rescue inconclusive
CCOC(=O)c1c(C)oc2cc(Br)c(O)c(Br)c12	TDP43 rescue 13µM
CCOC(=O)NC1(C(F)(F)F)C(=O)N(Cc2ccccc2)C2=C1C(=O)CC(C)(C)C2 (stereo unspecified)	none (no result: aSyn rescue)
O=[N+]([O-])c1ccc(CNc2ccc(F)cc2)s1	Abeta rescue inconclusive, TDP43 rescue 12.6µM
COc1ccc(C(=O)Nc2cccc(-c3cn4ccsc4n3)c2)c(OC)c1	FUS yeast rescue inconclusive, TDP43 rescue 5.01µM (no result: aSyn rescue)
COCOCCn1cc(CN2CCS(=O)(=O)N(Cc3ccc(-c4ccc(Cl)c(Cl)c4)cc3)C(C(C)C)C2=O)nn1 (stereo unspecified)	aSyn rescue inconclusive, FUS yeast rescue inconclusive, TDP43 rescue 35µM
Cc1cccc(C(=O)O/N=C2\CCCc3ccccc32)c1	TDP43 rescue 11µM
Cc1ccccc1-c1cc2c(c3c1ccn3C)C1CCC2O1 (stereo unspecified)	Abeta rescue inconclusive, TDP43 rescue 11.2µM
CSc1ccc(S(=O)(=O)Nc2ccc(F)cc2)cc1	TDP43 rescue 13µM
COc1ccc(CNS(=O)(=O)c2cc(-c3cc(C)no3)ccc2OC)cc1OC	none
CCOC(=O)C(C(=O)Nc1cccc(C)n1)C1CCCCC1 (stereo unspecified)	none
CCSc1cc(C)nc2c(-c3ccc(Cl)cc3)c(C)nn12	none
Cc1ccc(Cl)cc1NC(=O)COC(=O)C1CCCC1	Abeta rescue 5.62µM
Cc1ccccc1NC(=O)c1cnn(-c2ccccc2)c1C	TDP43 rescue 13µM
CC(=O)O/N=C1\C(=O)N(Cc2ccc(C)cc2)c2ccccc21	none
O=C(NC(=S)Nc1ccc(N2CCOCC2)c(Cl)c1)c1cccs1	Abeta rescue inconclusive
COc1cc2c(cc1OC)C(c1ccc([N+](=O)[O-])cc1)N(C(C)=O)CC2 (stereo unspecified)	none
O=C(Nc1ccc2c(c1)C(=O)N(c1ccccc1)C2=O)C1CCCO1 (stereo unspecified)	TDP43 rescue 12.6µM
COc1ccccc1-c1noc2ncnc(Nc3ccccc3C)c12	TDP43 rescue inconclusive
O=C(NCCOc1ccccc1Cl)C(=O)c1c[nH]c2ccccc12	TDP43 rescue 11µM
CCOC(=O)CCCc1ccc(/C(C)=N/NC(N)=S)cc1	Abeta rescue inconclusive, TDP43 rescue 20µM
CCOC(=O)C1=NNC(C(=O)c2ccc(C)cc2)C1c1ccc(OC)cc1 (stereo unspecified)	TDP43 rescue 20µM
Cc1cccc(-n2c(C)cc(C(=O)C(=O)Nc3nncs3)c2C)c1	TDP43 rescue inconclusive (no result: aSyn rescue)
S=C(Nc1ccccc1)Nc1ccc(Br)cn1	Abeta rescue inconclusive
O=C(NC(=S)NCc1ccc(F)cc1)c1ccccc1	TDP43 rescue 22µM (no result: FUS yeast rescue)
Cc1cccc2sc(N(Cc3cccnc3)C(=O)c3cccs3)nc12	TDP43 rescue 31.6µM (no result: aSyn rescue)
COc1cccc(CNS(=O)(=O)c2cc3[nH]c(=O)c(=O)[nH]c3cc2C)c1	none (no result: aSyn rescue)
CCCCCCCCN1C(=O)[C@H](CC(=O)N2CCN(C(=O)OCC)CC2)C[C@@]2(C(=O)OCC)CCCC=C12	FUS yeast rescue inconclusive, TDP43 rescue 25µM
CS/C(N)=N/C(=S)Nc1cccc(Cl)c1	Abeta rescue 12.6µM, TDP43 rescue inconclusive
c1ccc(OCc2nnnn2-c2ccccc2)cc1	none
Cc1ccc(S(=O)(=O)Nc2nccs2)cc1[N+](=O)[O-]	none
Cc1cc(Cl)ccc1OCC(=O)Nc1ccccc1N1CCOCC1	TDP43 rescue 13µM
Cc1nc2c(-c3ccc(Cl)cc3)cnn2c(N)c1-c1ccc(F)cc1	none
O=C(CSc1nc(-c2ccccc2)c(-c2ccccc2)o1)N1CCCCC1	FUS yeast rescue inconclusive
Cc1ccc(C(C(=O)NC(C)(C)C)N(CC2CCCO2)C(=O)Cn2nnc(-c3ccc(C)o3)n2)cc1 (stereo unspecified)	none
Nc1ncnc(Oc2cccc(C(F)(F)F)c2)c1[N+](=O)[O-]	TDP43 rescue 13µM
O=C(C[n+]1cccc(Br)c1)c1ccc(-c2ccccc2)cc1	TDP43 rescue 1.6µM
O=C1CSC(=S)N1c1cccc(Br)c1	TDP43 rescue 14µM
COC(=O)[C@]12C[C@H](CC(=O)N3CCN(C(=O)c4ccco4)CC3)C(=O)N(Cc3ccc(Cl)cc3Cl)C1=C[C@H](C(C)(C)C)O[C@@H]2C	FUS yeast rescue 11µM (no result: aSyn rescue, Abeta rescue, TDP43 rescue)
COc1ccc(-c2nc3ccc(Br)cn3c2Cc2cccc(Cl)c2)cc1OC	aSyn rescue inconclusive, FUS yeast rescue inconclusive, TDP43 rescue 22µM
Fc1ccc(-c2cc3nc4c(c(N5CCOCC5)n3n2)CCCC4)cc1	TDP43 rescue 16µM
COc1cccc(CNC(=O)COCc2cc(-c3ccc4c(c3)OCO4)on2)c1	TDP43 rescue 35.5µM (no result: aSyn rescue)
Cc1cccc(C(=O)NC(=S)NCc2ccccc2)c1	Abeta rescue inconclusive, TDP43 rescue inconclusive
Cc1ccc(Nc2c3c(nc4nc(-c5cccs5)nn24)CCCC3)cc1F	none (no result: aSyn rescue)
CCNC(=O)n1nccc1C(C)Oc1ccccc1 (stereo unspecified)	TDP43 rescue 11.2µM
O=C(CSc1nc2ccccc2n1Cc1c(F)cccc1Cl)N1CCN(c2ccc(F)cc2)CC1	none (no result: aSyn rescue)
Cc1cccn2c(=O)c(C=O)c(N3CCCCC3)nc12	none
O=C(NC(=S)Nc1ccccc1C(=O)O)c1cncc(Br)c1	none
COc1ccc(S(=O)(=O)/N=C2\C=C(Nc3ccc(O)cc3)C(=O)c3ccccc32)cc1	none
CC(=O)N1N=C(c2ccc(Br)cc2)CC1c1cn(C)c2ccccc12 (stereo unspecified)	aSyn rescue inconclusive, TDP43 rescue 25µM (no result: FUS yeast rescue)
COc1cnc(-c2ccccc2)c(-c2ccccc2)n1	none
O=C(COC(=O)c1ccc(F)c(S(=O)(=O)N2CCOCC2)c1)Nc1ccc2[nH]c(=O)[nH]c2c1	none
Cc1cccc(N(CC(=O)O)CC(=O)O)c1	none (no result: FUS yeast rescue)
Cc1ccc(NCc2ccccc2O)cc1C	none
CCOC(=O)c1cnc(-n2[nH]c(C)cc2=O)[nH]c1=O	none
Cc1nc(/C(N)=N/OC(=O)c2cccc(Cl)c2)c(C(F)(F)F)o1	TDP43 rescue 20µM
CC[C@H](C)[C@@H]1NC(=O)[C@H]([C@@H](C)CC)NC(=O)[C@@H](CC(C)C)NC(=O)[C@H](Cc2ccccc2)NC(=O)[C@H](Cc2ccccc2)NC(=O)[C@@H]2CCCN2C(=O)[C@@H]2CCCN2C(=O)[C@H](C(C)C)NC(=O)[C@H](CC(C)C)NC1=O	FUS yeast rescue 17.8µM
CCc1cc(-c2onc(C)c2-c2cscn2)c(O)cc1OC	aSyn rescue inconclusive, TDP43 rescue 18µM
